Sampled rows, rich in hits. Any-hit rate of the full collection: about 10%.
GLS inhibitor – glutaminase GLS (human) inhibition; O94925; GLS enzymatic activity, qHTS titration; Potency, µM (titrated, usually from 45.5 µM), for inactives: at the highest dose activity change, negative = inhibition, actives largely listed as inhibitors; actives 0.21% (n = 410,000); note: % is set by controls: 0 for no effect and ±100 for the full control effect
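Coupled fluorescence readout: glutamate oxidase/HRP/Amplex Red detect glutamate formed by hKGA from L-glutamine (1 mM solution added). Buffer 45 mM KH2PO4 pH 8.2, 0.02% Tween-20; reads at t0 and 30 min RT.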
JMJD2A Tudor inh – inhibitors of human JMJD2A Tudor domain; O75164; AlphaScreen JMJD2A-Tudor / H3K4me3 peptide binding; Potency, µM (top dose mostly 114 µM), for the others: at the top dose activity change, negative = inhibition, most hits filed as inhibitors; actives 4.4% (n = 390,000); AID 504339; note: % is set by controls: 0 for no effect and ±100 for the full control effect; nearly all actives have a fitted effect of over 50% in size
BAZ2B inh – BAZ2B (human) inhibition; Potency, µM (highest dose often 114 µM), inactives show at the top dose activity change, negative = inhibition, actives largely listed as inhibitors; actives 4.4% (n = 360,000); AlphaScreen BAZ2B-H3K14Ac peptide displacement; Q9UIF8; AID 504333; note: % is set by controls: 0 for no effect and ±100 for the full control effect; nearly all actives have a fitted effect of over 60% in size
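BAZ2B 50 nM plus b-H3(5-23)K14Ac 50 nM, PBS pH 7.4/0.01% Tween-20, 30 min RT; compound added (max 110 uM), 30 min RT; streptavidin donor/Ni-chelate acceptor beads 10 ug/mL final, 20 min dark; AlphaScreen read.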
L3MBTL1 inh – L3MBTL1 (human) inhibition; Q9Y468; AlphaScreen L3MBTL1–H3K9me1 peptide binding; Potency, µM (titrated, usually from 57.1 µM), inactives show top-dose activity, negative = inhibition, actives largely listed as inhibitors; actives 0.66% (n = 230,000); AID 485360; note: % is set by controls: 0 for no effect and ±100 for the full control effect; nearly all actives have a fitted effect of over 60% in size
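AlphaScreen assay: L3MBTL1 (50 nM final) was preincubated 30 min at room temperature with biotinylated H3(1-15)K9me1 peptide (75 nM final), then 30 min with library compounds; streptavidin donor and nickel chelate acceptor beads (10 ug/mL final) added, 30 min dark.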
G9a block – G9a (human) methyltransferase inhibition | Q96KQ7 | G9a H3K9 monomethylation, AlphaScreen, 2 h | Potency, µM (titrated, usually from 102 µM), for inactives: top-dose activity, negative = inhibition, most hits filed as inhibitors | actives 8.8% (n = 350,000) | AID 504332; note: % is set by controls: 0 for no effect and ±100 for the full control effect; nearly all actives have a fitted effect of over 75% in size
Target sequence (Q96KQ7 913-1193 limits assumed): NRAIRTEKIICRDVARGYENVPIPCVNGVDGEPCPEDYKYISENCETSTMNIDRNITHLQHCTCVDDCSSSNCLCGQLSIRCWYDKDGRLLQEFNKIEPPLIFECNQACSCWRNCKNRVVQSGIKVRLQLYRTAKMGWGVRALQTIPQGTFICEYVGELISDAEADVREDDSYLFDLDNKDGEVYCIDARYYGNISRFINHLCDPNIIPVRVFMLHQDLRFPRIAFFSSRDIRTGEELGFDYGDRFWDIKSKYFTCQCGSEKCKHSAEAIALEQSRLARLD
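Enzyme 20 nM + cpd, 15 min RT; add b-H3K9 pep 500 nM / SAM 20 uM; 2 h RT; anti-H3K9me1 Ab 0.5 ug/mL + SA donor / anti-rabbit acceptor beads 20 ug/mL each, 10 min; AlphaScreen read.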
HP1b binding inh – HP1-beta chromodomain-methylated histone interaction inhibition. actives 0.56% (n = 390,000). AID 540317. Potency, µM (top dose mostly 114 µM), inactives show top-dose activity change, negative = inhibition, hits mostly inhibitors. P83916. AlphaScreen HP1-beta / biotin-H3K9me3 peptide binding; note: nearly all actives have a fitted effect of over 70% in size
Target sequence (P83916 whole entry, looked up): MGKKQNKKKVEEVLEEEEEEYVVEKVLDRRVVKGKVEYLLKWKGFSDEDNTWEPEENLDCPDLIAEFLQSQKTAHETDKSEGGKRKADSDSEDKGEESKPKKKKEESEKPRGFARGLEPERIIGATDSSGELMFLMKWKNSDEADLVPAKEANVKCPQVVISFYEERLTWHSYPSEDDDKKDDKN
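AlphaScreen: HP1-beta (50 nM) preformed 30 min with biotin-H3(1-18)K9me3 peptide (50 nM) in PBS pH 7.4, 0.01% Tween-20. Compound added for 30 min at RT, then streptavidin donor/nickel chelate acceptor beads (10 ug/mL) for 30 min.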
* = called active by the depositor; ? = inconclusive; . = no result given; [ ] = another dose, or the depositor's remark. Calls come from the whole dose curve; as a rule, active = well fitted curve in the direction sought with a large enough effect; inconclusive = small, poorly fitted or top-dose-only effect, or another doubt; inactive = no such curve, though single readings can be large; an effect the other way counts as inactive or inconclusive. Potency is the fitted concentration of half-maximal effect.

SMILES | GLS inhibitor | JMJD2A Tudor inh | BAZ2B inh | L3MBTL1 inh | G9a block | HP1b binding inh
CC(=O)C1=C(O)C(=O)N(c2ccc(O)cc2)C1c1ccccc1 (stereo not given) | 17% | 9% | ? | . | ? | 30%
O=[N+]([O-])c1cc(Cl)cc(/C=N/Nc2nc3ccccc3s2)c1O | 0% | -25%[11.4 µM] | 6.3µM* | -19% | . | ?
COc1cccc(NC(=S)N/N=C2/CCCCc3ccccc32)c1 | 11% | ? | 40µM* | -30% | 40µM* | -29%
CCOC(=O)N1CCN(C(=O)c2ccc3c(=O)n(CC4CCCO4)c(=S)[nH]c3c2)CC1 (stereo not given) | -14% | 50µM* | -26% | 0% | 40µM* | 62%
COc1cccc(CN2C(=O)c3ccccc3Sc3ccc(C(=O)OCc4ccco4)cc32)c1 | -7% | -26% | -20% | . | 2%[59 µM] | 12%[57 µM]
Cc1cc(Cl)ccc1Oc1ncnc2oc(-c3ccccc3)cc12 | 1% | ? | 79µM* | -2% | 36%[0.501 µM] | 13%
O=[S+]([O-])(c1cc2ccccc2o1)N1CCN([S+](=O)([O-])c2c(F)cccc2F)CC1 | . | -10% | . | . | . | .
COc1cc(-c2cc(OC)c3c(C)oc(C)c3c(=O)c2)ccc1OC(=O)c1ccccc1Cl | -4% | ? | ? | . | ? | 27%
Cc1ccc(-n2nc(C)c(NC(=O)COC(=O)c3ccccc3NCCO)c2C)cc1 | 7% | -4% | 13% | 5% | 50µM* | 22%
Brc1ccc(-c2cnnc(N3CCCC3)n2)cc1 | -6% | -11% | 2% | -4% | 71µM* | 26%
Cc1cc2c(s1)c1cnn(Cc3cccc(F)c3)c(=O)c1n2C | . | -27% | . | . | . | .
CN(C(=O)COC(=O)c1cccnc1Cl)C1CCCCC1 | -7% | -2% | . | 4% | . | 23%
Cc1ccn2c(=O)cc(COc3cccc(NC(=O)Nc4cccc(Cl)c4C)c3)nc2c1 | -12% | -19% | -3% | . | 5%[59 µM] | 17%[57 µM]
Cc1ccc(C(=O)CSc2nsc(C)c2C#N)cc1 | -7% | -20% | 5% | 12% | 4.5µM* | -26%
c1ccc(COc2ccc(OCCCCN3CCCC3)cc2)cc1 | 7% | 1.4µM* | 56µM* | ? | 22µM* | ?
O=C(/C=C/c1ccc(OC(F)F)cc1)OCC(=O)N1CCc2ccccc21 | 1% | -14% | 7% | -13% | 45µM* | 17%
O=S(=O)(Nc1ncccn1)c1ccc(NS(=O)(=O)c2cc(Cl)ccc2Cl)cc1 | 3% | 10% | -2% | . | ? | 28%
CCOc1ccccc1NC(=O)C(=O)NCCc1sc2nc(-c3ccc(OC)cc3)nn2c1C | 3% | 8% | 6% | . | 8%[59 µM] | 35%
CCN(Cc1nc2ccccc2c(=O)[nH]1)C(=O)CN1C(=O)NC2(CCCCC2C)C1=O (stereo not given) | -4% | 5% | -3% | 7% | 20%[59 µM] | 50%
CN1CCc2c(sc(NC(=O)c3cc4cc([N+](=O)[O-])ccc4s3)c2C(N)=O)C1 | . | . | ? | . | 25µM* | .
COc1cc(/C=C2\SC(=S)N(NC(=O)c3ccc(O)c(OC)c3)C2=O)ccc1O | 28% | 56µM* | 35µM* | . | 35µM* | 50µM*
O=C(Nc1ccc(-c2nc3cc(NC(=O)c4ccc(F)cc4)ccc3o2)cc1)c1ccc(F)cc1 | 6% | -25% | 8% | . | 6%[59 µM] | -11%
c1ccc2c(c1)nc(N1CCOCC1)c1ccccc12 | -3% | 17% | 31% | 29% | 67% | 74%
Cn1c(CSc2nc3ccccc3s2)n[nH]c1=S | 7% | 32µM* | 10% | 4% | 2.5µM* | -27%
O=C1N=c2ccc(Br)cc2=C1c1sc(=O)[nH]c1O | . | . | ? | . | 45µM* | .
SMILES | GLS inhibitor | JMJD2A Tudor inh | BAZ2B inh | L3MBTL1 inh | G9a block | HP1b binding inh
CC(C)Sc1nc2sccc2c(=O)n1-c1ccccc1 | 0% | -3% | -13% | . | 40µM* | 25%
CCCOc1ccc(-c2cc(C(F)(F)F)c(C#N)c(SCC(=O)O)n2)cc1 | 2% | -6% | 4% | . | -36% | 59%
CCOC(=O)Cn1nc(C)c(NC(=O)COc2ccc(Cl)cc2C)c1C | -4% | -10% | -34% | . | 0%[59 µM] | 5%
COC(=O)CCC(=O)NC(=S)Nc1ccc(S(=O)(=O)Nc2cc(OC)nc(OC)n2)cc1 | 7% | -6% | -19% | 3% | 50µM* | 29%
Cc1ccc(CNc2ccc3cc(S(=O)(=O)N4CCCCC4)ccc3n2)cc1 | -13% | 4% | 3% | . | -5%[59 µM] | 18%
Cc1ccc(C(=O)Nc2c(C)n(C)n(-c3ccccc3)c2=O)cc1 | -3% | 9% | -8% | 4% | . | 39%
CC1=NN(c2ccccc2)C(=O)/C1=C/c1c(O)n(-c2ccc(F)cc2)[nH]c1=O | ? | 28µM* | 40µM* | -1% | 11µM* | ?
Cc1cccc(CNC(=O)Cn2c(-c3cccs3)cc3ccccc32)c1 | 2% | -1% | 6% | . | 8%[59 µM] | 65%
CC(C)Oc1ccc(OCCNC2CCCC2)cc1 | -1% | 3.5µM* | ? | . | ? | ?
C=CCn1c(C)cc(C(=O)CSc2nc(N)cc(N)n2)c1C | 1% | -31% | ? | 6% | 32µM* | 7%
Cc1ccc2c(c1)c1c(n2CC(O)CN2CCCCC2C)CCCC1 (stereo not given) | 27% | -10%[11.4 µM] | ? | . | 45µM* | -21%
Cc1c(Cl)cccc1NC(=O)CC(c1cccs1)N1Cc2ccccc2C1=O (stereo not given) | -6% | 0% | -18% | . | -17%[59 µM] | 46%
CN(C)c1ccc(NC(=O)C2C3C=CC(C3)C2C(=O)O)cc1 (stereo not given) | 46% | ? | 35µM* | . | 22µM* | 1%
CC(=O)Nc1ccc2nc(SCCOc3ccccc3Cl)sc2c1 | 2% | -14% | -1% | . | 6%[59 µM] | 35%
Cc1c(OCC(=O)NC(Cc2ccc(Cl)cc2)C(=O)O)ccc2c1oc(=O)c1ccccc12 (stereo not given) | ? | -30% | 56µM* | . | -1%[12.7 µM] | 14%
CC1=C(Nc2ccc(C(=O)O)cc2)C(=O)c2ccccc2C1=O | 6% | ? | 45µM* | . | ? | -15%
COC(=O)N/N=C/c1cc(C)n(-c2ccccc2)c1C | 13% | -25% | -31% | -1% | -16%[59 µM] | 6%
CCOc1ccc(S(=O)(=O)N(C)CC(=O)NCc2ccco2)cc1 | 0% | -10% | -2% | . | -17%[59 µM] | 14%
CN1CCN(c2ccc(NC(=O)COc3ccccc3Cl)cc2)CC1 | 26% | -31% | -3% | . | ? | -20%
CC(=O)c1[nH]c(C)c(C(=O)NCc2ccc(Cl)cc2)c1C | -4% | 5% | -3% | . | 3%[59 µM] | 65%
COc1cc(NC(=O)c2cc3cc4ccc(OC)c(Cl)c4nc3s2)cc(OC)c1 | 1% | -2% | -1% | . | 0%[59 µM] | 28%[57 µM]
